Results filed as inconclusive are left out. A call without a number means that no potency is given here. Unmarked numbers belong to inactive results. Activity calls are given as the source filed them. The call rests on the fitted dose curve; in most records, active means well fitted inhibition curve with a large enough effect; inconclusive means small, poorly fitted or top-dose-only effect; inactive means no such curve, though single readings can be large or run the other way.

The target of the first test is Retinal dehydrogenase 2 (Homo sapiens) (UniProt O94788). The experiment in a line: qHTS for Inhibitors of the Aldehyde Dehydrogenase Family (ALDH1A2) Confirmation screens (AID 2061314). Further: nearly all actives have a fitted effect of over 65% in size. Further: potency means the concentration at half of the fitted maximal effect. To be noted: ALDH1A2 enzyme inhibition qHTS confirmation; series mostly up to 45.9 µM. A general note: Quantitative high-throughput screening tests each substance at several concentrations.
As for `CC(C)(C)OC(=O)N1CCN(c2ncc(NCc3ccc(-c4ccc(C#N)cc4)o3)cn2)CC1`, the Potency is 12.6 µM (active).
As to `CC(C)(C)OC(=O)N1CCN(c2ccc(NCc3ccc(-c4ccc(C#N)cc4)o3)cc2)CC1`, the Potency was 7.94 µM (active).
For the molecule `N#Cc1ccc(-c2ccc(CNc3ccc(N4CCC(C(F)(F)F)CC4)cc3)o2)cc1`, the Potency entry is “inactive”.
On the same count and under the same terms, in the case of `CC(C)(C)OC(=O)N1CCC(c2ccc(NCc3ccc(-c4ccc(C#N)cc4)o3)cc2)CC1` it was 8.91 µM (active); in that of `CCOC(=O)C1CCN(c2ccc(NCc3ccc(-c4ccc(C#N)cc4)o3)cc2)CC1`, 31.6 µM (active); in that of `O=C(O)CN(CCOCCOCCN(CC(=O)O)CC(=O)O)CC(=O)O`, “inactive”.
On the same count and under the same terms, the same measure for `CN1Cc2sccc2C(c2ccc(O)c(O)c2)C1` (stereo unspecified): “inactive”; for `COCC(=O)O[C@]1(CCN(C)CCCc2nc3ccccc3[nH]2)CCc2cc(F)ccc2[C@@H]1C(C)C`: “inactive”.
On the same count and under the same terms, in the case of `CCC(NC(C)C)C(O)c1ccc(O)c(O)c1` (stereo unspecified) it was “inactive”; in that of `CCN(CC)CCNC(=O)c1ccc(N)cc1`, “inactive”.
With `CC(C)NCC(O)c1ccc(O)c(O)c1` (stereo unspecified), the Potency result was “inactive”.
Still for that read-out and setting: the same measure for `CC(C)(C)OC(=O)N1CCN(c2cnc(NCc3ccc(-c4ccc(C#N)cc4)o3)cn2)CC1`: 1.79 µM (active); for `CC(C)(C)OC(=O)N1CCN(c2ccc(NCc3ccc(-c4ccc(C#N)cc4)o3)nc2)CC1`: 25.1 µM (active); for `O=C(O)/C=C/c1ccc(O)c(O)c1`: “inactive”.
Same read-out and setting: in the case of `CC(C)(C)OC(=O)N1CCN(c2cnc(NCc3ccc(-c4ccc(C#N)cc4)o3)nc2)CC1` it was 8.96 µM (active); in that of `O=C1CCc2cc(OCCCCc3nnnn3C3CCCCC3)ccc2N1`, 7.94 µM (active).
On the same count and under the same terms, the same measure for `CC(C)(C)OC(=O)N1CCN(c2cccc(NCc3ccc(-c4ccc(C#N)cc4)o3)c2)CC1`: “inactive”.

In a further test the target is Retinaldehyde dehydrogenase 3 (Homo sapiens) (UniProt P47895). The experiment in a line: qHTS for Inhibitors of the Aldehyde Dehydrogenase Family (ALDH1A3) Primary screen (AID 2061315). Conditions: ALDH inhibition qHTS; series mostly up to 56 µM.
In the case of `CC(C)(C)OC(=O)N1CCN(c2ncc(NCc3ccc(-c4ccc(C#N)cc4)o3)cn2)CC1`, the Potency entry is “inactive”.
Same read-out and setting: the same measure for `CC(C)(C)OC(=O)N1CCN(c2ccc(NCc3ccc(-c4ccc(C#N)cc4)o3)cc2)CC1`: “inactive”.
On the same count and under the same terms, the same measure for `CC(C)(C)OC(=O)N1CCC(c2ccc(NCc3ccc(-c4ccc(C#N)cc4)o3)cc2)CC1`: “inactive”; for `CC(=O)O[C@]1(C(C)=O)CC[C@H]2[C@@H]3C=C(Cl)C4=CC(=O)[C@@H]5C[C@@H]5[C@]4(C)[C@H]3CC[C@@]21C`: “inactive”.
On the same count and under the same terms, the same measure for `CCN(CC)CCNC(=O)c1ccc(N)cc1`: “inactive”; for `Clc1ccc2c(c1)C(N1CCNCC1)=Nc1ccccc1O2`: “inactive”.
Regarding `CC(C)(C)OC(=O)N1CCN(c2cnc(NCc3ccc(-c4ccc(C#N)cc4)o3)cn2)CC1`, the Potency result is “inactive”.
Same read-out and setting: in the case of `CC(C)(C)OC(=O)N1CCN(c2ccc(NCc3ccc(-c4ccc(C#N)cc4)o3)nc2)CC1` it was “inactive”; in that of `N#Cc1ccc(-c2ccc(CNc3ccc(N4CCC(C#N)CC4)cc3)o2)cc1`, “inactive”; in that of `CC(C)(C)OC(=O)N1CCN(c2cnc(NCc3ccc(-c4ccc(C#N)cc4)o3)nc2)CC1`, “inactive”.
Same read-out and setting: in the case of `CC(C)(C)OC(=O)N1CCN(c2ccc(NCc3ccc(-c4ccc(C#N)cc4)o3)cn2)CC1` it was “inactive”; in that of `Cc1ccc(-c2cc(C(F)(F)F)nn2-c2ccc(S(N)(=O)=O)cc2)cc1`, “inactive”; in that of `CC(C)c1c(C(=O)Nc2ccccc2)c(-c2ccccc2)c(-c2ccc(F)cc2)n1CC[C@@H](O)C[C@@H](O)CC(=O)O`, “inactive”.
As to `CCN(CC)CCCC(C)Nc1ccnc2cc(Cl)ccc12` (stereo unspecified), the activity change, negative = inhibition was 6.44% [at 11.2 µM].

In another test the target is Aldehyde dehydrogenase 1A1 (Homo sapiens) (UniProt P00352). The experiment in a line: qHTS for Inhibitors of the Aldehyde Dehydrogenase Family (ALDH1A1) Confirmatory screens (AID 2061316). Further: nearly all actives have a fitted effect of over 65% in size. Further: potency means the concentration at half of the fitted maximal effect. Conditions: ALDH inhibition qHTS; series mostly up to 47.3 µM.
In the case of `N#Cc1ccc(-c2ccc(CNc3ccc(N4CCC(C(F)(F)F)CC4)cc3)o2)cc1`, the Potency was 6.34 µM (active).
As for `CC(C)(C)OC(=O)N1CCC(c2ccc(NCc3ccc(-c4ccc(C#N)cc4)o3)cc2)CC1`, the Potency is 12.7 µM (active).
Regarding `CCOC(=O)C1CCN(c2ccc(NCc3ccc(-c4ccc(C#N)cc4)o3)cc2)CC1`, the Potency was 7.98 µM (active).
Same read-out and setting: in the case of `O=C(O)CN(CCOCCOCCN(CC(=O)O)CC(=O)O)CC(=O)O` it was “inactive”.
On the same count and under the same terms, the same measure for `Cc1ccc(S(=O)(=O)NC(=O)NN2CCCCCC2)cc1`: “inactive”; for `COCC(=O)O[C@]1(CCN(C)CCCc2nc3ccccc3[nH]2)CCc2cc(F)ccc2[C@@H]1C(C)C`: “inactive”.
For the molecule `CCN(CC)CCNC(=O)c1ccc(N)cc1`, the Potency entry was “inactive”.
In the case of `CC(C)NCC(O)c1ccc(O)c(O)c1` (stereo unspecified), the Potency entry is “inactive”.
Same read-out and setting: the same measure for `CC(C)(C)OC(=O)N1CCN(c2cnc(NCc3ccc(-c4ccc(C#N)cc4)o3)cn2)CC1`: 4.49 µM (active); for `CC(C)(C)OC(=O)N1CCN(c2ccc(NCc3ccc(-c4ccc(C#N)cc4)o3)nc2)CC1`: 7.12 µM (active); for `O=C(O)/C=C/c1ccc(O)c(O)c1`: “inactive”.
The same measure, in the same setting: the same measure for `N#Cc1ccc(-c2ccc(CNc3ccc(N4CCC(C#N)CC4)cc3)o2)cc1`: 5.04 µM (active); for `CC(C)(C)OC(=O)N1CCN(c2cnc(NCc3ccc(-c4ccc(C#N)cc4)o3)nc2)CC1`: 10.1 µM (active); for `CC(C)(C)OC(=O)N1CCN(c2ccc(NCc3ccc(-c4ccc(C#N)cc4)o3)cn2)CC1`: 2.25 µM (active).
On the same count and under the same terms, in the case of `CC(C)(C)OC(=O)N1CCN(c2cccc(NCc3ccc(-c4ccc(C#N)cc4)o3)c2)CC1` it was 7.12 µM (active).

(Values after PubChem BioAssay (NCATS).)
